Compounds with a hit are over-represented: about 2.6% of the library has one in this group of screens.
KKLEB tox: counter-screen for CF NF-kB inhibitors: cytotoxicity; KKLEB CF airway cells viability, ATPlite luminescence, overnight; hits give low values; cells stimulated with P. aeruginosa culture filtrate; activity change (cytotoxicity), % at 5 µM; 0.36% of 360,000 active; AID 602141;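 active = corrected activity change at or below -50% at 5 µM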
EWS-Fli inh: blocks EWS/Fli oncoprotein-driven transcription; A673 NR0B1-luciferase reporter, viability-normalised; inhibition, % at 12.6 µM; 0.67% of 350,000 active; AID 651661;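 active = mean inhibition of at least 50% after viability correction, with every replicate also passing that limit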;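 note: firefly luciferase signal divided by Alamar Blue viability fluorescence both relative to DMSO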
TWEAK-Fn14 inh: blocks TWEAK-Fn14 interaction in a reporter cell assay. inhibition, % at 10 µM. TWEAK-stimulated Fn14 reporter cells, luciferase luminescence, 8 h. 2% of 360,000 active. AID 1159606; in the data active = inhibition above about 50%
CF NFkB block: inhibitors of cystic fibrosis induced NF-kB | KKLEB NF-kB-GFP reporter, PAF-induced, GFP fluorescence overnight | 0.86% of 360,000 active | AID 588850 | inhibition, % at 5 µM;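 active = at least 50% inhibition at 5 µM, scaled per plate between neutral and stimulator controls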;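 note: PAF is a Pseudomonas aeruginosa culture filtrate used as stimulus; plate controls were PAF-stimulated DMSO wells for no effect and unstimulated DMSO wells for full effect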
LGR2 antag: inhibitors of bursicon-induced Drosophila LGR2 receptor cAMP signaling | HEK293 LGR2, CRE-luciferase, bursicon-stimulated, 4 h | inhibition, % at 9.99 µM | 0.35% of 380,000 active | AID 720647;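 active = drop in luminescence signal, shown as inhibition above about 50% in the replicate tests, limit read from the data, passing the limit was not always enough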;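 note: agonist challenge used bursicon conditioned medium at about half maximal strength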
TROY NFkB inh: inhibitors of TROY-dependent NF-kB signaling; Q293 LMP1-TROYcd NF-kB luciferase reporter, 4 h; inhibition, % at 10 µM; 0.98% of 360,000 active; AID 1347056;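 active = compounds whose plate-normalised and pattern-corrected inhibition of the luciferase reporter signal at the single screening dose is 50% or more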
Starred values were filed as active, the others as inactive; / = no result shown.

SMILES	KKLEB tox	EWS-Fli inh	TWEAK-Fn14 inh	CF NFkB block	LGR2 antag	TROY NFkB inh
Clc1ccc(-c2nc3n(n2)Cc2ccccc2-3)cc1	-22.1	/	51.7*	-12.4	/	-34.4
O=C(C[C@@H]1C[C@@H]2c3cc(NS(=O)(=O)c4ccc(F)cc4)ccc3O[C@@H]2[C@H](CO)O1)NCc1cccc(F)c1	/	4.1	/	/	-12.7	/
Cc1ccnc(NC(=O)COc2ccc3c(c2)CCC3)c1	-46.1	-15.2	79.4*	28.0	15.5	40.1
CCOC(=O)N1CCN(c2c(NCc3ccc(Cl)cc3)c(=O)c2=O)CC1	-12.8	52.3*	-11.5	24.2	-4.2	18.4
O=C(C[C@@H]1C=C[C@@H](NS(=O)(=O)c2ccc(F)cc2)[C@@H](CO)O1)N1CCc2ccccc2C1	/	/	/	/	-6.7	/
Cc1ccc(S(=O)(=O)Nc2ccc3c(c2)CC(=O)N([C@@H](C)CO)C[C@@H](C)[C@@H](CN(C)S(=O)(=O)c2cn(C)cn2)O3)cc1	/	-15.5	/	/	2.6	/
COc1cc(OC)cc(C(=O)NCC(=O)OCC(=O)Nc2ncc(Cl)cc2Cl)c1	13.0	2.2	-10.9	3.1	-33.2	1.2
CCCc1nc2c(=O)n(C)c(=O)nc-2n(C)n1	-39.2	45.1	103.8*	97.3*	101.8*	89.8*
COc1ccc(S(=O)(=O)Nc2ccc3c(c2)C(=O)N([C@@H](C)CO)C[C@@H](C)[C@H](CN(C)C(=O)Nc2ccc4c(c2)OCO4)O3)cc1	/	-17.0	/	/	20.4	/
Cc1noc(C)c1NC(=O)Nc1cccc2c1O[C@@H](CN(C)C(=O)Nc1ccccc1)[C@H](C)CN([C@@H](C)CO)C2=O	/	2.5	/	/	1.7	/
Cc1ccc2c(c1)sc1nc(=O)n(-c3ccc(Cl)c(Cl)c3)c(=O)n12	2.7	/	55.0*	-10.9	/	43.0
Cc1ccc2c(c1)N(CCCC(=O)NCCCN1CCCCC1)C(=O)CO2	-4.6	5.1	63.7*	-0.6	-1.1	-7.4
O=C(CNC(=O)c1ccccc1F)c1ccccc1	13.3	-11.9	62.3*	-0.3	35.8	-12.5
CCc1cc2c(=O)oc(-c3ccc(F)cc3)nc2s1	20.0	-54.0	54.5*	-19.1	/	9.2
OCCNC(=S)NCCc1ccccc1	12.9	/	1.3	-27.7	10.6	-23.1
COc1ccc(-c2c(C#N)c(N)nc3sc(C(=O)c4ccccc4)c(N)c23)cc1	-1.7	/	30.0	5.6	-12.8	25.4
CO[C@@H]1CN(C)C(=O)c2ccc(NC(=O)Nc3ccc(Cl)cc3)cc2OC[C@@H](C)N(C(=O)Nc2c(C)noc2C)C[C@@H]1C	/	1.8	/	/	10.1	/
Cc1ccc(S(=O)(=O)CCC(=O)N(CCCN2CCOCC2)c2nc3ccccc3s2)cc1	-9.9	-40.7	13.3	49.1	0.3	6.5
Cc1cc(-c2nnc(SCC(=O)Nc3nc(-c4ccc(Cl)cc4)cs3)o2)no1	6.8	-18.5	83.4*	1.9	23.1	8.0
COc1ccc(S(=O)(=O)N(C)C[C@H]2Oc3c(NC(=O)Nc4cccc5ccccc45)cccc3C(=O)N([C@H](C)CO)C[C@@H]2C)cc1	/	19.3	/	/	/	/
CO[C@@H]1CN(C)C(=O)c2ccc(NC(C)=O)cc2OC[C@H](C)N(C(=O)c2cnccn2)C[C@H]1C	/	2.0	/	/	8.3	/
CCCc1[nH]nc2c1C(c1cn[nH]c1-c1ccc(F)cc1)C(C#N)=C(N)O2 (stereo not given)	-7.0	/	54.5*	28.9	/	27.6
CCOC(=O)c1ccc(N=Nc2c(C)c(C#N)c(O)[nH]c2=O)cc1	-19.6	/	-1.4	65.4*	-91.2	-59.4
COc1cccc(C(=O)N2C[C@H]3[C@@H](c4ccccc42)[C@@H](CO)N3C(=O)c2ccccc2)c1	/	-9.4	/	/	14.9	/
CCc1ccc(OCC(=O)NC(NC(=S)Nc2ccccc2OC)C(Cl)(Cl)Cl)cc1 (stereo not given)	2.0	5.9	24.5	2.2	11.3	24.8
SMILES	KKLEB tox	EWS-Fli inh	TWEAK-Fn14 inh	CF NFkB block	LGR2 antag	TROY NFkB inh
COCCn1c(C)cc(C(=O)COC(=O)c2cncc(Br)c2)c1C	11.2	-12.3	-35.9	24.3	6.1	1.4
N=C1/C(=C/c2cccn2Cc2ccc(Cl)cc2)C(=O)N=C2SC=CN12	-50.3*	/	-17.7	34.4	1.8	-16.9
O=C(C[C@H]1CC[C@@H](NC(=O)C2CCOCC2)[C@H](CO)O1)NCc1ccncc1	/	12.9	/	/	-2.0	/
CC(C)NC(=O)Nc1cccc2c1O[C@@H](CN(C)C(=O)Nc1ccc(F)cc1)[C@@H](C)CN([C@H](C)CO)C2=O	/	-0.5	/	/	-2.5	/
CCOc1ccc(-n2c(C)c(C(=O)O)c3cc(OC)ccc32)cc1	2.4	0.5	40.1	35.6	9.3	-15.3
C[C@H](CO)N1C[C@H](C)[C@H](CN(C)C(=O)Nc2ccc3c(c2)OCO3)Oc2ccc(NC(=O)CCN3CCOCC3)cc2CC1=O	/	-7.7	/	/	-3.1	/
c1ccc(Nc2nnc(-c3cccnc3)s2)cc1	-5.7	-37.4	51.1*	-12.5	-43.1	-6.0
CCOc1ccc(S(=O)(=O)NCc2ccccn2)cc1NC(=O)c1ccccc1	-16.3	58.0*	16.1	37.8	-7.1	16.4
CCCN1C[C@H](C)[C@H](OC)CN(C)C(=O)c2cc(NC(=O)Nc3ccccc3F)ccc2OC[C@@H]1C	/	3.1	/	/	-10.0	/
CN1C(=O)c2cc(NC(=O)C3CCC3)ccc2OC[C@H]2O[C@@H](CC(=O)NCCc3ccncc3)CC[C@H]21	/	-11.9	/	/	-2.1	/
Cc1ccc(/C=C/C(=O)NCCc2ccccc2)o1	3.3	-73.0	66.9*	-13.4	-14.4	1.0
C[C@@H]1CN([C@H](C)CO)S(=O)(=O)c2ccc(/C=C/c3ccccc3)cc2O[C@@H]1CN(C)C(=O)C1CC1	/	-2.8	/	/	2.6	/
COCC(=O)N(C)C[C@H]1Oc2ncc(C3=CCCCC3)cc2C(=O)N([C@@H](C)CO)C[C@H]1C	/	-6.1	/	/	15.3	/
COc1ccc(-c2coc3cc(OC)ccc3c2=O)cc1	6.7	-69.4	-3.8	-20.9	/	-44.5
Cc1ccc(Sc2ccc(/C=C3/C(=O)NN(c4ccccc4)C3=O)o2)cc1	-13.6	13.3	89.0*	18.5	-4.7	-12.0
Fc1ccccc1C1CC(c2ccco2)=Nc2ccccc2S1 (stereo not given)	2.6	-40.9	53.1*	4.4	-51.5	42.9
N=C1SCC(=O)N1c1ncc(Cc2cccc(Cl)c2)s1	5.5	7.0	102.3*	-6.6	0.0	66.8*
COc1cc(OC)c(NC(=O)c2cc3ccccc3cc2O)cc1Cl	-1.3	-4.8	94.1*	24.7	23.4	57.4*
COc1ccccc1CNC(=O)C[C@@H]1C[C@H]2c3cc(NC(=O)c4cccnc4)ccc3O[C@H]2[C@@H](CO)O1	/	0.9	/	/	-0.2	/
CC(C)(C)CNC(=O)C1(C)CCN1C(=O)Cc1ccc(-c2ccccc2)cc1 (stereo not given)	-1.5	19.1	66.6*	10.6	16.2	6.3
CCCn1c(=N)n(CC(=O)c2ccc([N+](=O)[O-])cc2)c2ccccc21	-3.4	-0.7	-21.9	-21.4	22.5	10.3
